Several values for one entry are separate records, joined by “and”; a condition that tells them apart may be missing. Equal entries are not always repeated. Records with an inconclusive call do not appear. Activity calls are given as the source filed them. Unless noted, calls follow the shape of the dose curve; as a rule, active = well fitted curve in the direction sought with a large enough effect; inconclusive = small, poorly fitted or top-dose-only effect, or another doubt; inactive = no such curve, though single readings can be large; an effect the other way counts as inactive or inconclusive.
Assays:
[1] = qHTS Assay for Lipid Storage Modulators (AID 1519; calls by dose curve; as to activity change, negative = inhibition: % is scaled to controls: 0 for no effect and ±100 for the full control effect); details: Drosophila S3 cells, BODIPY lipid droplet/cell ratio, laser cytometry, cells loaded with oleic acid
Outline: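 Cells seeded at 5,000 per well were treated with compounds over a concentration series and loaded with oleic acid (400 uM, as added). Lipid droplet fluorescence (488 nm excitation, 500-530 nm channel) was read by laser-scanning cytometry and normalized to 20 uM Triacsin C.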

[2] = target: DNA repair nuclease/redox regulator APEX1 (Homo sapiens) (UniProt P27695); assay: qHTS Validation Assay for Inhibitors of the Human Apurinic/apyrimidinic Endonuclease 1 (APE1) (AID 1705;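 also: TAMRA fluorescence gain over two minutes as APE1 cuts a quenched THF abasic duplex; % is scaled to controls: 0 for no effect and ±100 for the full control effect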)
Outline: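 qHTS, 1536-well. APE1 + cpd 15 min RT → 50 nM TAMRA/BHQ-2 THF-abasic dsDNA substrate → kinetic fluorescence, 3 reads/60 s; delta(read3−read1) = reaction progress. No-enzyme buffer = negative control.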

[3] = Counterscreen for APE1 Inhibitors: Fluorescent Dye Displacement Validation Assay (AID 1707);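 also: plate controls were ThO with dsDNA and no compound for no effect and ThO without dsDNA for full effect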
Outline: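 Thiazole Orange (250 nM) bound to 50 nM TAMRA-labelled dsDNA with tetrahydrofuran abasic site; displacement by DNA-binding compounds lowers fluorescence. Buffer 50 mM Tris-HCl pH 7.5, 50 mM NaCl, 2 mM MgCl2, 0.01% Tween-20; endpoint read at 480/540 nm.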

[4] = qHTS for differential inhibitors of proliferation of Plasmodium falciparum line 7G8 (AID 1815);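 also: parasite growth measured after three days of incubation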; also: potency is read from the fitted curve at half-maximal effect;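 as to activity change, negative = inhibition: plate controls were vehicle wells for no effect and reference inhibitor wells for full effect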
[5] = qHTS for differential inhibitors of proliferation of Plasmodium falciparum line GB4 (AID 1816); details: Potency: Plasmodium falciparum GB4 proliferation inhibition;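 also: parasite growth measured after 72 h incubation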; also: potency is read from the fitted curve at half-maximal effect;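 as to activity change, negative = inhibition: 0% = vehicle DMSO and -100% = reference inhibitor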
[6] = qHTS for differential inhibitors of proliferation of Plasmodium falciparum line 3D7 (AID 1876);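 also: parasite growth measured after three days of culture; 0% = vehicle wells and -100% = reference inhibitor wells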
[7] = qHTS for differential inhibitors of proliferation of Plasmodium falciparum line D10 (AID 1877);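 also: parasites grown with compound for 72 h before DNA staining; plate controls were vehicle wells for no effect and reference inhibitor wells for full effect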
[8] = qHTS for differential inhibitors of proliferation of Plasmodium falciparum line Dd2 (AID 1882); details: Potency: Plasmodium falciparum Dd2 proliferation inhibition; also: nearly all actives have a fitted effect of over 65% in size; also: potency is read from the fitted curve at half-maximal effect;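 as to activity change, negative = inhibition: plate controls were DMSO vehicle for no effect and 0.29 µM artemisinin for full effect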
Outline: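 Dd2-infected erythrocytes (0.3% parasitemia, 2.5% hematocrit final) incubated with compound 72 h at 37 C, 5% CO2; lysed with saponin/Triton buffer containing SYBR Green I, incubated overnight in the dark, then read by fluorescence (485/535 nm). Normalized to 0.29 uM artemisinin and DMSO.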

[9] = qHTS for differential inhibitors of proliferation of Plasmodium falciparum line W2 (AID 1883); details: Potency: Plasmodium falciparum W2 proliferation inhibition;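 also: parasites grown with compound for 72 h before lysis and staining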; also: potency is read from the fitted curve at half-maximal effect;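 as to activity change, negative = inhibition: 0% = vehicle wells and -100% = control inhibitor wells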
[10] = qHTS for differential inhibitors of proliferation of Plasmodium falciparum line HB3 (AID 1886); details: Potency: Plasmodium falciparum HB3 proliferation inhibition;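 also: parasites grown with compound for 72 h before SYBR Green readout; plate controls were vehicle for no effect and reference inhibitor for full effect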
[11] = target: Endonuclease 4 (Escherichia coli (strain K12)) (UniProt P0A6C1); assay: Counterscreen for APE1 Inhibitors: qHTS Validation Assay for Inhibitors of Endonuclease IV (AID 1708); also: % is scaled to controls: 0 for no effect and ±100 for the full control effect
Outline: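 qHTS concentration-response format; LOPAC1280 tested under APE1-screen conditions. 2 nM enzyme, 15 min compound preincubation at RT, then 50 nM TAMRA/BHQ-2 abasic substrate; kinetic fluorescence read, three reads at 60 s intervals.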

[12] = Cell Viability - LYMP2-024 (AID 988);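 also: plate controls were DMSO only for no effect and 92 µM tetraoctylammonium bromide for full effect; nearly all actives have a fitted effect of over 60% in size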
Outline: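 Human lymphoblastoid LYMP2-024 cells (2500/well) rested 5 hr, then treated with compound for 24 hr at 37 C in complete medium. Viability was measured as intracellular ATP by CellTiter-Glo luminescence. AC50 values came from Hill-equation fits.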

[13] = Cell Viability - LYMP2-026 (AID 989); also: % is scaled to controls: 0 for no effect and ±100 for the full control effect; nearly all actives have a fitted effect of over 50% in size
Outline: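 Human lymphoblastoid LYMP2-026 cells, 2500/well, exposed to compound 24 h at 37 C in complete medium. Viability as intracellular ATP by CellTiter-Glo luminescence; AC50 from Hill fits of qHTS concentration-response.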

[14] = target: Alpha-galactosidase A (Homo sapiens) (UniProt P06280); assay: Counterscreen for Glucocerebrosidase Inhibitors: qHTS Assay for Human alpha-Galactosidase at pH 4.5 (AID 992); also: 0% is about no effect
Outline: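 Human enzyme (2 nM) with 80 uM 4-methylumbelliferyl alpha-D-galactopyranoside in 50 mM citric acid, 0.005% Tween-20, pH 4.5, 20 min at room temperature. Compounds 0.7 nM–77 uM; fluorescence Ex 365/Em 440 after pH 10 stop; AC50 from Hill fits.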

[15] = Cell Viability - LYMP1-002 - Assay at 24 hr (AID 993); also: % is scaled to controls: 0 for no effect and ±100 for the full control effect
Outline: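 Human lymphoblastoid LYMP1-002 cells (2500/well) treated 24 h at 37 °C; viability as intracellular ATP by CellTiter-Glo luminescence. Tetraoctylammonium bromide as positive control; AC50 from Hill-equation fits of qHTS concentration-response.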

[16] = Cell Viability - LYMP1-002 - Assay at 40 hr (AID 994);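 also: 0% = DMSO only and full inhibition = 92 µM tetraoctylammonium bromide; nearly all actives have a fitted effect of over 60% in size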
Outline: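 LYMP1-002 human lymphoblastoid cells (2500/well, complete medium) were treated with compounds for 40 hr at 37 C. Intracellular ATP was measured by CellTiter-Glo luminescence, and AC50 values came from Hill-equation fits of concentration-response data; tetraoctylammonium bromide was the positive control.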

[17] = target: alpha-glucosidase (Oryza sativa, rice) (UniProt Q653V4); assay: Counterscreen for Glucocerebrosidase Inhibitors: qHTS Assay for Rice alpha-Glucosidase at pH 5.0 (AID 997);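 also: 0% = full activity with enzyme and -100% = basal without enzyme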
Outline: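 Rice alpha-glucosidase (4 nM final) with 400 uM 4-methylumbelliferyl-alpha-D-glucopyranoside in citrate buffer pH 5.0, 20 min at room temperature, stopped at pH 10; fluorescence 365/440 nm, compounds 0.7 nM–77 uM, AC50 from Hill fits.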

[18] = target: Alpha-galactosidase (Coffea arabica) (UniProt Q42656); assay: Counterscreen for Glucocerebrosidase Inhibitors: qHTS Assay for Coffee Bean alpha-Galactosidase at pH 5.9 (AID 998);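 also: plate controls were uninhibited enzyme for no effect and no-enzyme basal signal for full effect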
Outline: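 Compounds were titrated from 0.7 nM to 77 uM against green coffee bean alpha-galactosidase (2 nM) using 80 uM fluorogenic 4-methylumbelliferyl substrate. After 20 min at room temperature, reactions were stopped at pH 10 and read by fluorescence.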

[19] = Validation of Assay for Modulators of Lamin A Splicing (AID 1459; active = well fitted curve in the direction sought with a large enough effect in the signal ratio; the % refers to the signal ratio;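 also: cells exposed to compound for two days before reading; 0% is about no effect; ratio rise marks activators and ratio drop marks inhibitors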)
Outline: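 HeLa S3 lamin A-EGFP/DsRed2 stable clone, 600 cells/well, Opti-MEM 2% FBS; compounds by pin tool; 48 hrs, 37 °C/5% CO2; Acumen 488 nm scan, objects 10-100 um; GFP/RFP intensity ratio.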

[20] = qHTS Assay for Modulators of Human Peripheral Myelin Protein 22 (PMP22) Expression/Activity (AID 1967; active = well fitted curve in the direction sought with a large enough effect in the signal ratio; the % refers to the signal ratio;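 also: 0% = untreated cells and 100% end not stated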)
Outline: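 Luminescence ratio of Pmp22 promoter-driven green luciferase to EF-alpha-driven red luciferase, in engineered mouse MSC80 Schwann cells, served as read-out. Compounds were incubated 24h; untreated cells defined 0% Activity; curves were classified by r2, magnitude and activity.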

[21] = measured here: cell count channel max response
[22] = measured here: lipid channel max response

Chain of Alpha-galactosidase (Coffea arabica) (Q42656 whole entry, looked up): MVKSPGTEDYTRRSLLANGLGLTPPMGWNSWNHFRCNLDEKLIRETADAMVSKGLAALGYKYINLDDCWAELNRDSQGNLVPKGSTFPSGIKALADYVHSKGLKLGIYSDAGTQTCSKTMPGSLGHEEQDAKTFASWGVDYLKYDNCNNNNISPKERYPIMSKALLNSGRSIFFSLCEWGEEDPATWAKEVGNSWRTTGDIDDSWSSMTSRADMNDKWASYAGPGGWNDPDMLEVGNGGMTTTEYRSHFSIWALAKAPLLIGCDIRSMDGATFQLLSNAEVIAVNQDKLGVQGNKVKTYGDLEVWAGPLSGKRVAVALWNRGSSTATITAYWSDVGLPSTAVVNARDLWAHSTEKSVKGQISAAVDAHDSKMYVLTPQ
Chain of DNA repair nuclease/redox regulator APEX1 (Homo sapiens) (P27695 whole entry, looked up): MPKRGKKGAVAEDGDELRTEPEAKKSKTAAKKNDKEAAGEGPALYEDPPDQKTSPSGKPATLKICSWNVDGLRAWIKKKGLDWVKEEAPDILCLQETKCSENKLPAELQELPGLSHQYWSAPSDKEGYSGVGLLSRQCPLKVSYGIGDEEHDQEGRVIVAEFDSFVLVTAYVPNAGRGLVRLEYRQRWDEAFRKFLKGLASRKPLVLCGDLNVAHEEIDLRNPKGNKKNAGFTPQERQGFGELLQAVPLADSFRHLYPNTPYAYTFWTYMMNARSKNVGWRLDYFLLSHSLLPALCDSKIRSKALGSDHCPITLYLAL
Chain of Alpha-galactosidase A (Homo sapiens) (P06280 whole entry, looked up): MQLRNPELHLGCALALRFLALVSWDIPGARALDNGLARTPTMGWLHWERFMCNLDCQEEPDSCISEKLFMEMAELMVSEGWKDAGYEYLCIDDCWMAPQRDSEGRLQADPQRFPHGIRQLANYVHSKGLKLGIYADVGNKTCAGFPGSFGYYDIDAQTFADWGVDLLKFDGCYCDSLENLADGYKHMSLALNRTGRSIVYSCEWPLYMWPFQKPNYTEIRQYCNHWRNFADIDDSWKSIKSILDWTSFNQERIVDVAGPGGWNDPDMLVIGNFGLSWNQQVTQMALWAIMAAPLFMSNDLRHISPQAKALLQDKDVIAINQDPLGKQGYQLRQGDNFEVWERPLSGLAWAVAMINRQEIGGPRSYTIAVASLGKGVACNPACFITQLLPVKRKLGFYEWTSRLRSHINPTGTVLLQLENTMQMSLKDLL

C=C(C)[C@H]1CN[C@H](C(=O)O)[C@H]1CC(=O)O
-9.1%: max response [1, 22]
inactive: activity change, negative = inhibition ([1]; at 57.5 µM (top of the series)) 0.0201% | Potency [2] | outcome [3] | Potency [4] | Potency [5] | Potency [6] | Potency [7] | Potency [8] | Potency [9] | Potency [10]
-9.16%: max response [1, 21]

CN1C(=O)CCS(=O)(=O)C1c1ccc(Cl)cc1 (stereo unspecified)
inactive: activity change, negative = inhibition ([1]; at 57.5 µM (top of the series)) 6.74% and -0.559% | outcome [3] | outcome [11] | Potency [4] | Potency [5] | Potency [6] | Potency [7] | Potency [8] | Potency [10]
18.4% and 40.6%: max response [1, 21]
26.5% and 41.1%: max response [1, 22]

CC(C)(C)NCC(O)c1ccccc1Cl (stereo unspecified)
8.8% and 40.7%: max response [1, 22]
active: Potency [4] 5.62 µM | Potency [5] 6.31 µM | Potency [8] 12.6 µM | Potency [9] 4.47 µM
-1.25% and 42.1%: max response [1, 21]
inactive: activity change, negative = inhibition ([1]; at 57.5 µM (top of the series)) 6.93% and 0.29% | Potency [2] | outcome [3] | outcome [11]

NC(=O)c1cc([N+](=O)[O-])cc([N+](=O)[O-])c1
0.174%: max response [1, 21]
inactive: activity change, negative = inhibition ([1]; at 57.5 µM (top of the series)) 2.42%
7.25%: max response [1, 22]

O=P1(N(CCCl)CCCl)NCCCO1 (stereo unspecified)
-27.9%: max response [1, 21]
inactive: outcome [12] | outcome [13] | outcome [14] | Potency [15] | Potency [16] | outcome [17] | outcome [18] | activity change, negative = inhibition ([1]; at 57.5 µM (top of the series)) 0.148% | Potency [2] | outcome [3] | outcome [11] | Potency [4] | Potency [5] | Potency [6] | Potency [7] | Potency [8] | Potency [9] | Potency [10]
-28.7%: max response [1, 22]

CC(C)c1cccc(C(C)C)c1O
inactive: outcome [12] | outcome [13] | outcome [14] | Potency [15] | Potency [16] | outcome [17] | outcome [18] | outcome [19] | activity change, negative = inhibition ([1]; at 25.7 µM (top of the series)) -0.519% | Potency [2] | outcome [3] | outcome [11] | Potency [4] | Potency [5] | Potency [6] | Potency [7] | Potency [8] | Potency [9] | Potency [10] | outcome [20]
-3.68%: max response [1, 22]
-4.81%: max response [1, 21]

CCOC(=O)CC(SP(=S)(OC)OC)C(=O)OCC (stereo unspecified)
inactive: outcome [12] | outcome [13] | Potency [15] | Potency [16]

O=c1oc2ccccc2c(O)c1Cc1c(O)c2ccccc2oc1=O
-10.4%: max response [1, 22]
-11.3%: max response [1, 21]
inactive: activity change, negative = inhibition ([1]; at 25.7 µM (top of the series)) 0.983%

O=c1[nH]oc2c1CCNC2
inactive: outcome [14] | outcome [17] | outcome [18] | activity change, negative = inhibition ([1]; at 25.7 µM (top of the series)) -3.52% | activity change, negative = inhibition ([1]; at 57.5 µM (top of the series)) -0.0762% and 5.91% | Potency [2] | outcome [3] | Potency [4] | Potency [5] | Potency [6] | Potency [7] | Potency [8] | Potency [9] | Potency [10]
-6.88% and 7.61% and 14.4%: max response [1, 21]
-10.1% and 10.3% and 21.9%: max response [1, 22]
